Screens (PubChem)
HT1080 IDH1KD tx: qHTS for induction of synthetic lethality in tumor cells producing 2HG: qHTS for the HT-1080-IDH1KD cell line. AID 686971, 2013. Potency, µM (highest dose often 46.1 µM), without a hit: top-dose activity, negative = toxicity, hits mostly cytotoxic. actives 2% (n = 360,000). HT-1080 IDH1 knockdown viability, ATP luminescence, 48 h;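 also: 0% = DMSO wells and -100% = cell-free medium wells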
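% activity derives from luminescence (CellTiter-Glo), normalised to DMSO and no-cell wells. HT-1080-IDH1KD cells, 750/well, had 48 h compound exposure at 37 °C.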
KB-3-1 tox: qHTS assay for MDR1-selective chemotherapeutics: Primary screen using the parental adenocarcinoma cell KB-3-1; AID 1347075, 2019; KB-3-1 viability, CellTiter-Glo ATP luminescence, 72 h; actives 1.4% (n = 400,000); Potency, µM (doses to about 46.1 µM), most hits filed as cytotoxic; also: % is scaled to controls: 0 for no effect and ±100 for the full control effect; nearly all actives have a fitted effect of over 60% in size
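Using CellTiter-Glo luminescence, growth of non-resistant KB-3-1 adenocarcinoma cells is assessed 72 h after pin-tool compound addition at 37 °C. Normalized responses across the concentration series yield fitted curves.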
HT1080NT lethal: qHTS for induction of synthetic lethality in tumor cells producing 2HG: qHTS for the HT-1080-NT fibrosarcoma cell line | HT-1080-NT fibrosarcoma viability, CellTiter-Glo ATP luminescence, 48 h | Potency, µM (doses to about 46.1 µM), for inactives: at the highest dose activity, negative = less viability, hits mostly cytotoxic | actives 1.6% (n = 360,000) | AID 686970, 2013;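 also: NT is the 2HG producing partner of a matched IDH1 knockdown line; 0% = DMSO-treated cells and -100% = media-only wells without cells; nearly all actives have a fitted effect of over 55% in size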
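Compounds were tested in concentration-response format on HT-1080-NT cells for 48 hours at 37 degrees C. Cell viability came from CellTiter-Glo luminescence; curves were classified by r2, response magnitude and activity.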
KB-V1 MDR tox: qHTS assay for MDR1-selective chemotherapeutics: Primary screen using the drug-selected MDR subline cells KB-V1 | KB-V1 MDR cells viability, CellTiter-Glo, 72 h | Potency, µM (doses to about 46.1 µM), hits mostly cytotoxic | actives 3.4% (n = 400,000) | AID 1347076, 2019; also: % is scaled to controls: 0 for no effect and ±100 for the full control effect; nearly all actives have a fitted effect of over 60% in size
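Potencies derive from concentration-effect curves fitted to normalized luminescence (CellTiter-Glo) of KB-V1 cells treated for 72 h at 37 degrees C in phenol-red-free DMEM containing 10% FBS.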
MCF10A rerep: A quantitative high throughput screen for small molecules that induce DNA re-replication in MCF 10a normal breast cells | MCF 10A DNA re-replication, Hoechst nuclear intensity, 48 h | Potency, µM (series often up to 46.1 µM), without a hit: at the highest dose activity, positive = re-replication, hits mostly activators | actives 2.9% (n = 350,000) | AID 624296, 2012; also: % of control where 0% means no effect; nearly all actives have a fitted effect of over 50% in size
SW480 rerep: A quantitative high throughput screen for small molecules that induce DNA re-replication in SW480 colon adenocarcinoma cells; actives 1.8% (n = 340,000); AID 624297, 2012; SW480 DNA re-replication, Hoechst DNA content imaging, 48 h; Potency, µM (highest dose often 46.1 µM), for inactives: at the highest dose re-replication activation, usual class: activators; also: % of control where 0% means no effect; nearly all actives have a fitted effect of over 55% in size
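DNA re-replication was detected as more nuclei of elevated Hoechst intensity after 48 hr exposure to compound (23 nL pinned per well of 250 cells).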
The depositor's hits bear a star. Sampled rows, rich in hits. Any-hit rate of the full collection: about 7.9%. Calls follow the shape of the dose curve; as a rule, active = well fitted curve in the direction sought with a large enough effect; inconclusive = small, poorly fitted or top-dose-only effect, or another doubt; inactive = no such curve, though single readings can be large; an effect the other way counts as inactive or inconclusive. Potency is read from the fitted curve at half-maximal effect.

What do the screens show for `N=c1c(C(=O)NC2CCCC2)cc2c(=O)n3ccccc3nc2n1C1CCCCC1`?
HT1080 IDH1KD tx: 12.0%; KB-3-1 tox: inactive; HT1080NT lethal: 0.9%; KB-V1 MDR tox: inconclusive; MCF10A rerep: 2.91µM*; SW480 rerep: 4.61µM*

How did CCOC(=O)C1CCCN(C(=O)c2cccc(S(=O)(=O)N(C)c3ccc(OC)cc3)c2)C1 (centres undefined) do in these assays?
HT1080 IDH1KD tx: 2.2%; KB-3-1 tox: inactive; HT1080NT lethal: 0.5%; KB-V1 MDR tox: inconclusive; MCF10A rerep: 8.3%; SW480 rerep: -5.4%

What do the screens show for `O=C(C1CC1)N(CCc1ccccc1)Cc1nc2ccccc2c(=O)[nH]1`?
HT1080 IDH1KD tx: -5.3%; KB-3-1 tox: inactive; HT1080NT lethal: -2.3%; KB-V1 MDR tox: 16.4µM*; MCF10A rerep: -1.4%; SW480 rerep: -8.0%

Results for CCN(CC)c1ccc(-c2n[nH]c(=S)n2-c2ccccc2)cc1 ?
HT1080 IDH1KD tx: 20.6µM*; KB-3-1 tox: 13µM*; HT1080NT lethal: inconclusive; KB-V1 MDR tox: 23.1µM*; MCF10A rerep: inconclusive; SW480 rerep: inconclusive

Results for Cc1cccc(NC(=S)NNC(=O)CCn2cc(C)cn2)c1 ?
HT1080 IDH1KD tx: 2.82µM*; KB-3-1 tox: inactive; HT1080NT lethal: 1.26µM*; KB-V1 MDR tox: inactive; MCF10A rerep: -0.9%; SW480 rerep: inconclusive

Results for CCCCCNC(=O)c1cn(CC)c2cc(N3CCN(C)CC3)c(F)cc2c1=O ?
HT1080 IDH1KD tx: inconclusive; KB-3-1 tox: inactive; HT1080NT lethal: 16.4µM*; KB-V1 MDR tox: inactive; MCF10A rerep: inconclusive; SW480 rerep: inconclusive

What do the screens show for `O=C(Cc1ccc(S(=O)(=O)N2CCOCC2)s1)Nc1cc(Cl)ccc1Cl`?
HT1080 IDH1KD tx: -13.3%; KB-3-1 tox: inactive; HT1080NT lethal: -6.6%; KB-V1 MDR tox: inactive; MCF10A rerep: -1.3%; SW480 rerep: -8.6%

What do the screens show for `O=C(Oc1c(CN2CCOCC2)cc(Cl)c2cccnc12)c1ccccc1Br`?
HT1080 IDH1KD tx: inconclusive; KB-3-1 tox: inconclusive; HT1080NT lethal: inconclusive; KB-V1 MDR tox: inconclusive; MCF10A rerep: inconclusive; SW480 rerep: 3.26µM*

Results for COc1ccc(CCCc2nnc(SCC(=O)Nc3cccc(C)c3)o2)cc1C ?
KB-3-1 tox: inactive; KB-V1 MDR tox: inactive

Results for Cc1ccc(C2/C(=C(\O)c3ccc4c(c3)OCCO4)C(=O)C(=O)N2Cc2cccnc2)cc1 (centres undefined) ?
HT1080 IDH1KD tx: 7.6%; KB-3-1 tox: inactive; HT1080NT lethal: 3.8%; KB-V1 MDR tox: inconclusive; MCF10A rerep: -0.7%; SW480 rerep: inconclusive

What do the screens show for `CN1CCN(c2cccc(Nc3nn4c(=O)c5ccccc5nc4s3)c2)CC1`?
KB-3-1 tox: inactive; KB-V1 MDR tox: inactive

How did Cc1cc(NC(=O)COC(=O)c2cc(S(=O)(=O)N(C)C)ccc2Cl)no1 do in these assays?
HT1080 IDH1KD tx: 9.1%; KB-3-1 tox: inactive; HT1080NT lethal: 6.5%; KB-V1 MDR tox: inactive; MCF10A rerep: -1.8%; SW480 rerep: -3.3%

What do the screens show for `N/C(=N/OC(=O)c1cccc([N+](=O)[O-])c1)c1cccc([N+](=O)[O-])c1`?
HT1080 IDH1KD tx: 25.6%; KB-3-1 tox: inconclusive; HT1080NT lethal: 19.3%; KB-V1 MDR tox: inactive; MCF10A rerep: inconclusive; SW480 rerep: -0.2%

How did O=[N+]([O-])c1ccc(Cl)c(CN2CCN(c3ncc(Cc4ccccc4)cn3)CC2)c1 do in these assays?
HT1080 IDH1KD tx: -21.7%; KB-3-1 tox: inconclusive; HT1080NT lethal: -19.9%; KB-V1 MDR tox: 5.17µM*

How did CCN(CC)Cc1ccc(NC(=O)c2sc3cc(Cl)ccc3c2Cl)cc1 do in these assays?
HT1080 IDH1KD tx: 23.1µM*; KB-3-1 tox: inconclusive; HT1080NT lethal: 7.31µM*; KB-V1 MDR tox: inconclusive; MCF10A rerep: inconclusive; SW480 rerep: inconclusive

What do the screens show for `Cc1ccc(S(=O)(=O)N2CCCN(C)CC2)cc1`?
HT1080 IDH1KD tx: 11.9%; KB-3-1 tox: inactive; HT1080NT lethal: 9.0%; KB-V1 MDR tox: inactive; MCF10A rerep: inconclusive; SW480 rerep: 4.1%
